Test systems include HCT-15 colon; HT29 colon; SNB-75 CNS; SNB-19 CNS; U251 CNS; PC-3 prostate; SK-MEL-5 melanoma; UACC-62 melanoma; LOX IMVI melanoma; SK-MEL-28 melanoma; EKVX NSCLC; SN12C renal; UO-31 renal; TK-10 renal; ACHN renal; A498 renal; CCRF-CEM leukemia; MOLT-4 leukemia; CAKI-1 renal; SK-MEL-2 melanoma.
Common to all, as to experiment: NCI-60 one-dose screen, 48 h (100 = growth as untreated, 0 = no growth, -100 = all killed)
Details in all cases: 10 µM unless noted

The panel holds about 83,000 compounds, 20% with a hit somewhere; the sample as a whole holds those more often.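 Each cell line was grown in a 96-well plate and treated with one concentration of compound for 48 hours. Values below 10 were considered active.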 A number with no mark means an inactive call. Active and inactive are the calls of the source.

With `COc1ccc(C2=NN(C=O)C(c3cccc(Nc4ccnc5cc(Cl)ccc45)c3)C2)cc1` (stereo unspecified), the growth is 16.6% in the experiment on HCT-15 colon; 4.88% (active) with HT29 colon; 8.36% (active) with SNB-75 CNS; 40% in the experiment with SNB-19 CNS; 19.6% in the experiment on U251 CNS; 22.8% with PC-3 prostate. Also, the growth with SK-MEL-5 melanoma is -21.5% (active); with UACC-62 melanoma, 32.3%; in the experiment with LOX IMVI melanoma it was 25%; in the experiment on SK-MEL-28 melanoma, 50.6%; with EKVX NSCLC, 36.1%; with SN12C renal, 36.1%. Besides, the growth with UO-31 renal was 31.2%; with TK-10 renal, 37.1%; in the experiment on ACHN renal it was 35.9%; with A498 renal it was 27.4%; in the experiment with CCRF-CEM leukemia, 17.1%; with MOLT-4 leukemia, 9.88% (active).
Turning to `CC(=O)N1N=C(c2ccc3c(c2)OCO3)CC1c1c(C)nn(-c2ccccc2)c1N(C)Cc1ccccc1` (stereo unspecified), the growth was 79.2% with HCT-15 colon; 49.8% in the experiment on HT29 colon; 78.7% with SNB-75 CNS; 64.8% in the experiment with SNB-19 CNS; 72.3% in the experiment on U251 CNS; 34.3% in the experiment on PC-3 prostate. The growth was 79.8% with SK-MEL-5 melanoma; 49.5% in the experiment with UACC-62 melanoma; 86.5% in the experiment on LOX IMVI melanoma; 93.3% in the experiment on SK-MEL-28 melanoma; 72.9% in the experiment with EKVX NSCLC; 72.9% in the experiment on SN12C renal. For the same compound, the growth in the experiment with UO-31 renal was 51.9%; with TK-10 renal, 80.9%; with ACHN renal it was 81.3%; in the experiment on A498 renal, 67.4%; with CCRF-CEM leukemia, 69.5%; in the experiment on MOLT-4 leukemia, 41.9%.
In the case of `OCCCc1n(Cc2ccc3ccccc3c2)c2ccccc2[n+]1Cc1ccc2ccccc2c1`, the growth is 86.4% in the experiment with HCT-15 colon; 6.48% (active) in the experiment on HT29 colon; 19.8% in the experiment on SNB-75 CNS; 3.3% (active) with SNB-19 CNS; 13.6% in the experiment on U251 CNS; 22.9% in the experiment on PC-3 prostate. In addition, the growth in the experiment with SK-MEL-5 melanoma was -97.8% (active); in the experiment with UACC-62 melanoma it was -48.2% (active); in the experiment on LOX IMVI melanoma, -41.9% (active); in the experiment on SK-MEL-28 melanoma it was -28% (active); in the experiment on EKVX NSCLC, 47.6%; with SN12C renal, 8.7% (active). The growth in the experiment on UO-31 renal is 76.4%; with TK-10 renal, 37.5%; in the experiment on ACHN renal, 81.6%; in the experiment on A498 renal, 46%; in the experiment on CCRF-CEM leukemia, 30.8%; in the experiment on MOLT-4 leukemia, 19.7%.
For `c1ccc(-c2n(Cc3ccc4ccccc4c3)cc[n+]2Cc2ccc3ccccc3c2)cc1`, the growth in the experiment with HCT-15 colon is 15.2%; with HT29 colon, -83.8% (active); with SNB-75 CNS it was -29.5% (active); in the experiment with SNB-19 CNS, -32.4% (active); in the experiment on U251 CNS, -93.5% (active); with PC-3 prostate it was -58.8% (active). The growth with SK-MEL-5 melanoma is -98.4% (active); in the experiment with UACC-62 melanoma, -80% (active); in the experiment with LOX IMVI melanoma, -92.5% (active); with SK-MEL-28 melanoma it was -84.2% (active); with EKVX NSCLC, 3.5% (active); with SN12C renal it was -34.7% (active). Further, the growth in the experiment with UO-31 renal is -16.6% (active); in the experiment on TK-10 renal, -69.8% (active); with ACHN renal it was 13.3%; with A498 renal, -20.5% (active); in the experiment on CCRF-CEM leukemia, 6.85% (active); with MOLT-4 leukemia it was -24.9% (active).
Take `O=C(Nc1nn2c(-c3cc(C(F)(F)F)cc(C(F)(F)F)c3)nnc2s1)C1CCCC1`: the growth in the experiment with HCT-15 colon is 13.6%; with HT29 colon, -28.7% (active); in the experiment on SNB-75 CNS, 37.9%; in the experiment with SNB-19 CNS, 26.6%; with U251 CNS it was 4.37% (active); in the experiment with PC-3 prostate it was 8.85% (active). For the same compound, the growth is -69.6% (active) with SK-MEL-5 melanoma; 7.5% (active) with UACC-62 melanoma; 13.1% in the experiment on LOX IMVI melanoma; 30.4% in the experiment with SK-MEL-28 melanoma; 21.7% in the experiment on EKVX NSCLC; 11.6% in the experiment with SN12C renal. Besides, the growth in the experiment on UO-31 renal is 8.94% (active); in the experiment on TK-10 renal, -30.4% (active); in the experiment on ACHN renal, 8.22% (active); in the experiment with CAKI-1 renal, 7.75% (active); with A498 renal, -21.8% (active); in the experiment on CCRF-CEM leukemia it was 13.8%. In addition, the growth with MOLT-4 leukemia was -10.2% (active).
As for `COc1ccc2cc(-c3nc4ccccc4[nH]3)c(=O)oc2c1`, the growth in the experiment with HCT-15 colon is 94.2%; in the experiment on HT29 colon it was 114%; in the experiment on SNB-75 CNS, 126%; in the experiment on SNB-19 CNS, 98.3%; with U251 CNS it was 93.5%; with PC-3 prostate it was 87.5%. The growth in the experiment with SK-MEL-5 melanoma was 94.8%; with UACC-62 melanoma, 83.6%; in the experiment on SK-MEL-28 melanoma it was 103%; with SK-MEL-2 melanoma, 22.1%; with EKVX NSCLC, 77.3%; in the experiment with SN12C renal, 92.3%. In addition, the growth is 94.2% in the experiment with UO-31 renal; 119% in the experiment with TK-10 renal; 86.2% in the experiment on ACHN renal; 82.2% with CAKI-1 renal; 95.6% in the experiment on A498 renal; 95.3% with CCRF-CEM leukemia. Further, the growth in the experiment on MOLT-4 leukemia is 97.7%.
Take `CC(=O)N1N=C(c2ccc(Cl)cc2)CC1c1c(C)nn(-c2ccccc2)c1N(C)Cc1ccccc1` (stereo unspecified): the growth in the experiment on HCT-15 colon is 71%; in the experiment with HT29 colon, 58.5%; in the experiment with SNB-75 CNS, 80.3%; in the experiment on SNB-19 CNS it was 64.4%; with U251 CNS, 68.6%; in the experiment on PC-3 prostate it was 39.3%. The growth in the experiment with SK-MEL-5 melanoma is 70.3%; with UACC-62 melanoma it was 51%; in the experiment with LOX IMVI melanoma, 84.1%; in the experiment on SK-MEL-28 melanoma, 88.1%; with EKVX NSCLC it was 76.4%; in the experiment with SN12C renal it was 63.2%. Further, the growth is 50.2% in the experiment on UO-31 renal; 88.5% with TK-10 renal; 90.9% in the experiment on ACHN renal; 71.6% in the experiment on A498 renal; 73% in the experiment on CCRF-CEM leukemia; 44.4% in the experiment with MOLT-4 leukemia.
Take `COc1cccc(N2CCN(CC(=O)N3CCN(c4nnc(-c5ccc(Cl)cc5)c(-c5ccc(Cl)cc5)n4)CC3)CC2)c1`: the growth with HCT-15 colon was 49.5%; with HT29 colon, 51%; in the experiment on SNB-75 CNS, 76.3%; in the experiment with SNB-19 CNS, 77.1%; with U251 CNS, 65.7%; in the experiment on PC-3 prostate, 15.8%. The growth in the experiment on SK-MEL-5 melanoma was 48.4%; with UACC-62 melanoma, 70.4%; in the experiment on LOX IMVI melanoma, 65%; in the experiment with SK-MEL-28 melanoma, 88.7%; in the experiment with EKVX NSCLC, 57%; with SN12C renal, 76.7%. The growth with TK-10 renal is 93.8%; in the experiment on ACHN renal, 57.1%; with CAKI-1 renal, 92.2%; in the experiment on A498 renal it was 55.4%; with CCRF-CEM leukemia it was 43.2%; in the experiment on MOLT-4 leukemia it was 28.4%.
